Reference: PubChem BioAssay AID778 (Sanford-Burnham Center for Chemical Genomics, 2007)
About 20,000 (21%) of roughly 96,000 compounds were called active. Only a sample is shown. A number with no mark means an inactive call.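 How the source made its calls: active means CYP2C19 inhibition above a set limit at 5 µM in the primary screen (cut at about 50% in these data); inactive means the rest.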

Biological target: Cytochrome P450 2C19 (Homo sapiens) (UniProt P33261)
Test: blockers of cytochrome P450 2C19 activity – biochemical, luminescence, ADME assay, primary screen (AID 778);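 further: plate controls were negative control wells for no effect and 2.5 mM tranylcypromine positive control for full effect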
Conditions: CYP2C19 Supersomes, luciferin-H EGE luminescence, 30 min; at 5 µM; active compounds read high

Chain of Cytochrome P450 2C19 (Homo sapiens) (P33261 whole entry, looked up): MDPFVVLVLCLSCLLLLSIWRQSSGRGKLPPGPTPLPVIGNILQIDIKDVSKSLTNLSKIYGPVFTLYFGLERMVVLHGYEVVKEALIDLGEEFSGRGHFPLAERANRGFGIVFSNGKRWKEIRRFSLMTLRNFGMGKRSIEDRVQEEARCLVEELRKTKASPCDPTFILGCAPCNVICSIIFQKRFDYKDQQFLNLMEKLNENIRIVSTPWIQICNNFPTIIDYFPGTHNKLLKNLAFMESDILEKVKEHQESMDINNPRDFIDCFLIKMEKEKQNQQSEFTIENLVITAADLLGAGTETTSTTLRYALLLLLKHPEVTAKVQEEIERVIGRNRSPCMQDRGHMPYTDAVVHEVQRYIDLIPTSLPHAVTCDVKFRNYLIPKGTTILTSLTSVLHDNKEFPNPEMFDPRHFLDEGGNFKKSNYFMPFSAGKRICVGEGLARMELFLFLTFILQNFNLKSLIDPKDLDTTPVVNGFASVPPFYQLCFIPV

SMILES	inhibition
Cc1cc(C)cc(OCC(=O)Nc2nc3ccc([N+](=O)[O-])cc3s2)c1	19.6%
CCCCC(=O)N1CC2(C)CN(C(=O)CCCC)CC(C)(C1)C2=O	-1.6%
c1ccc(Nc2n[nH]nc2-c2ccccc2)cc1	84.7% (active)
O=C(/C=C/NNC(=O)c1cccc(Br)c1)c1ccccc1	76.7% (active)
CC(Oc1ccc2ccccc2c1)C(=O)NNC(=S)NC(=O)c1ccco1 (configuration not stated)	56.8% (active)
Cc1nc(SCC(=O)N2CC(=O)Nc3ccccc32)c2c(C)c(C)sc2n1	49.9%
CCCn1c(C)cc(C(=O)COC(=O)c2c(C)nn(-c3ccccc3)c2C)c1C	88.6% (active)
CCCC(=O)Nc1nnc(CC(=O)OCC)s1	-0.3%
CCCc1nc2ccccc2c(C(=O)OCC(=O)c2ccc3c(c2)NC(=O)CO3)c1CC	-9.7%
Cc1ccccc1CSc1nnc(-c2cccnc2)n1N	28.5%
O=c1/c(=C/c2ccc(CNS(=O)(=O)c3ccccc3)o2)sc2n1CCN=2	52.4% (active)
O=C(CC1Nc2ccccc2NC1=O)Nc1ccccc1 (configuration not stated)	2.9%
COc1cccc(-c2nc3cc(C)ccc3o2)c1	42.7%
S=C(NCCC1=CCCCC1)Nc1ccccc1	46.9%
O=C(CCS(=O)(=O)Cc1ccccc1F)NCCCN1CCCCC1	22.6%
O=C1NC(c2ccncc2)Nc2sc3c(c21)CCCC3 (configuration not stated)	82.8% (active)
CCCC1NC(=O)NC(C)=C1C(=O)OCC (configuration not stated)	17%
N/C(Cc1ccc([N+](=O)[O-])cc1)=N\OC(=O)COc1ccc2ccccc2c1	4.3%
O=C(c1ccco1)N1CCN(C(=O)C2CC(c3ccc(F)cc3)=NO2)CC1 (configuration not stated)	5.3%
CCOc1ccccc1C1CC(c2ccc(Cl)cc2)Nc2nc(N)nn21 (configuration not stated)	90.2% (active)
C=CCn1c(C(C)NC(=O)CC)nc2ccccc21 (configuration not stated)	-3.9%
C=CCN1C(=O)C(O)(CC(=O)c2ccc(Cl)cc2)c2ccccc21 (configuration not stated)	89.1% (active)
Cc1ccc(OCC(=O)N/N=C/c2ccncc2)cc1	96.3% (active)
COc1cc(OC)nc(NC(=O)CCl)n1	-19.8%
O=C(COC(=O)c1ccc(Oc2ccccc2)cc1)Nc1nnc(-c2ccccc2)o1	34.2%
CCOCCCNC(=O)C(NC(=O)CNC(=O)c1ccccc1)c1ccc(C)cc1 (configuration not stated)	-8.2%

SMILES	inhibition
COc1ccc(-n2cnc3cc(NCc4ccco4)ccc32)cc1	42.6%
O=C(CSc1nnc(-c2cccs2)n1Cc1ccco1)c1ccc2c(c1)OCO2	51% (active)
COc1cccc(C(=O)Nc2ccc(N3CCCC3)cc2)c1	48.4%
COc1ccc(NS(=O)(=O)c2ccc(NC(=S)NC(=O)CC(C)C)cc2)cc1	25.1%
CCOC(=O)C1C(=O)OC2(CCCC2)C1C(=O)OCC (configuration not stated)	23.9%
COc1ccc(CCNC(=O)CSc2nnc(-c3cccc(F)c3)o2)cc1OC	95.8% (active)
OCCNc1nc2ccccc2n1-c1ncnc2sc3c(c12)CCC3	-6%
Cc1cc(C(F)(F)F)nn1-c1nc(-c2ccco2)cc(C(F)(F)F)n1	2.2%
COc1cc(C(=O)NC(=S)NCc2ccco2)cc(OC)c1OC	28.5%
Cc1ccc(S(=O)(=O)C(C#N)c2nc3ccccc3nc2N2CCCC2)cc1C (configuration not stated)	96.8% (active)
COc1ccc2oc(=O)c(C(=O)N3CCCc4ccccc43)cc2c1	10.2%
Cc1ccc(Cc2cnc(N)s2)o1	8.3%
O=C(CSc1ncnc2c1cnn2CCc1ccccc1)Nc1ccc(F)cc1	7.1%
O=C(c1cccc(N2CCCC2=O)c1)N1CCOCC1	-8.7%
C=CCn1c(C)cc(C(=O)CN2C(=O)c3ccccc3C2=O)c1C	2.9%
COc1ccc(OCCCC(=O)Oc2ccc(OC)cc2)cc1	6.3%
COC(=O)c1sccc1NC(=O)CCC1CCCC1	-0.5%
COc1ccc(-n2nnnc2SCC(=O)Nc2ccccc2)cc1	48.1%
Cc1cc(=O)[nH]c(SCc2cc(Cl)ccc2OC(F)F)n1	29%
Cc1ccc(N2C(=O)C(Cc3ccccc3)NC2=S)cc1 (configuration not stated)	39.4%
Fc1ccccc1C(c1nnnn1Cc1ccc2c(c1)OCO2)N1CCN(Cc2ccccc2)CC1 (configuration not stated)	62.9% (active)
COc1ccc(S(=O)(=O)N2CCN(c3ncnc4c(-c5ccccc5)nsc34)CC2)cc1	38.2%
CCOCCCNC(=O)C(NC(=O)c1ccc(=O)[nH]c1)c1ccc(C)cc1 (configuration not stated)	5.2%
O=C1CC(NNc2ccccc2)C(=O)N1c1cccc(Cl)c1 (configuration not stated)	18.7%
COc1ccc(-n2c(C)nc3c(cnn3-c3ccccc3)c2=O)cc1	14.9%
O=C(OCc1nnc(-c2ccccc2)o1)c1ccc2c(c1)C(=O)N(CCc1ccccc1)C2=O	0.5%

SMILES	inhibition
Cc1cccc(NC(=O)C2CCCN2S(=O)(=O)c2ccc(F)cc2)c1C (configuration not stated)	16.2%
Cc1cccc(N(CC(=O)Nc2ccc(-c3nc4ccc(C)cc4s3)cc2)S(C)(=O)=O)c1	1.8%
C(=N/N1CCN(c2ccccc2)CC1)/c1cccs1	48.2%
O=C1CCC(=O)N1CCOP1(=O)COc2ccccc2OC1	-14.7%
CCOC(=O)N1CCC(C(N)=O)CC1	5.4%
S=c1[nH]nc(CSCc2ccc(Cl)cc2Cl)n1-c1ccccc1	64.8% (active)
O=C(CN1C(=O)NC(Cc2ccccc2)(Cc2ccccc2)C1=O)NCC1CCCCC1	41.6%
COc1ccc(N2CCN(Cc3ccc(Br)s3)CC2)cc1	96.1% (active)
Cc1ccc(S/C(=N\S(=O)(=O)c2ccc(Cl)cc2)c2ccccc2)cc1	24.1%
Cc1ccc(-c2nnc(SC(C)C#N)n2N)cc1 (configuration not stated)	9%
COCc1cc(C(C)=O)ccc1OC	6.2%
Cc1ccc(S(=O)(=O)NCC(=O)OCC(=O)N2CCc3ccccc32)cc1	-3.8%
COCC(=O)Nc1ccc(Br)cc1	13%
COc1ccc(/C(O)=C2\C(=O)C(=O)N(Cc3ccco3)C2c2ccc(OC)cc2OC)cc1 (configuration not stated)	3.4%
COc1ccc(C2CC(=O)Nc3cc(C)c(C)cc32)c(OC)c1OC (configuration not stated)	94.5% (active)
O=C(O)CCC(=O)NCc1ccc2[nH]c3c(c2c1)CCCC3	-16.4%
CCn1c(SCC(=O)NCC2CCCO2)nc2cc(S(=O)(=O)N3CCCCC3)ccc21 (configuration not stated)	11%
CCN1C(=O)/C(=C\N2CCN(c3ccccc3)CC2)SC1=S	17.4%
C=CCNC(=O)CCCC(=O)NCC=C	0.1%
CC(=O)Nc1cccc(-c2csc(Nc3cccc(C)n3)n2)c1	5.7%
CN(Cc1ccccc1)c1nc2c(c(=O)[nH]c(=O)n2C)n1CCSc1nc2ccccc2[nH]1	38.5%
CCNC(=O)c1sccc1-n1cccc1	16.3%
Cc1ccccc1Nc1nnc(C)c(=O)[nH]1	0.4%
Cc1occc1C(=O)NNC(=S)NCC(C)C	74.6% (active)
O=C(CSc1nnc(Cc2ccccc2)n1-c1ccccc1)N1CCOCC1	8.2%
Cc1cccc(NC(=O)CN2CCCN(S(=O)(=O)c3ccc(Br)s3)CC2)c1	67.4% (active)

SMILES	inhibition
Nc1nnc(C2CCCC2)s1	8.1%
Cc1nn(-c2ccccc2)c(Cl)c1C(=O)Nc1ccccc1	39.2%
Cc1cccc(NC(=O)CSc2nnc(CCCCCNC(=O)OC(C)(C)C)o2)c1C	63.7% (active)
Cc1ccc(S(=O)(=O)N2CCN(C(=O)CCC(=O)NC3CCCc4ccccc43)CC2)cc1 (configuration not stated)	23.8%
COc1ccc(C(=O)Nc2c(N)nc(SCC(=O)N3CCC(C)CC3)[nH]c2=O)cc1OC	-6.9%
COc1cc(C2C(C(=O)c3ccc(C)o3)=C(O)C(=O)N2CCc2ccccc2)ccc1O (configuration not stated)	-1.7%
Cc1ccc(C(=O)NNC(=O)c2cc3cc4ccccc4nc3s2)cc1	-3.1%
CCOC(=O)c1cnn(Cc2ccccc2Cl)c1N	30.5%
Cc1c(CN2CCC(C)CC2)c(=O)n(-c2ccccc2)n1C	-0.1%
COc1ccc(Cl)cc1S(=O)(=O)Nc1cccc(C(=O)O)c1	13.4%
COc1cc(C2C(C(=O)c3ccc(C)o3)=C(O)C(=O)N2Cc2cccnc2)ccc1O (configuration not stated)	-12.6%
COC(=O)c1ccc(CSc2nc3ccccc3c(=O)n2-c2cccc(OC)c2)o1	98.4% (active)
Cc1cccc(-n2nc3c(c2NC(=O)c2ccc(Br)o2)CSC3)c1C	-0.9%
O=P(c1cccs1)(c1cccs1)c1cccs1	7.9%
CCOC(=O)C1=C(CNC2CCCCC2)NC(=O)NC1c1cc(C)ccc1C (configuration not stated)	97.1% (active)
Cc1cccc(-n2c(N)c(C(=O)N3CCN(C)CC3)sc2=S)c1	6.5%
CCCCNC(=O)C1CCCNC1=O (configuration not stated)	-19%
COc1nc(Oc2ccc(=O)n(C)n2)nc(N(C)C)n1	-17.1%
O=C(Nc1ccccc1N1CCCCC1)c1cccc(F)c1	19%
COc1cccc(OCCOc2cccc(/C=N/n3cnnc3)c2)c1	54.7% (active)
Cn1cccc1C(=O)Nc1nccs1	8.5%
COc1ccc(C(=O)c2c(C)oc3cc([N+](=O)[O-])c(O)c([N+](=O)[O-])c23)cc1	6.5%
Cc1cc(C)nc(SC(C)C(=O)N/N=C/c2cccs2)n1 (configuration not stated)	20.8%
Cn1c(CN2CCOCC2)nc2cc(NC(=O)c3ccc(Cl)cc3)ccc21	4.8%
